Experimental findings from the supplement of paper PMC7695840 are described below.

Each structure is given as a SMILES string. Structures can show the parent of a compound that is named as a salt.

The subject of test [1] is Staphylococcus aureus MW2 delta-mecA (mecA-). Briefly: normalized GFP fluorescence (growth of mecA- strain) (fraction of control range); higher = more growth of mecA- strain. To be noted: compound concentration: 150 uM; cefoxitin: subinhibitory; fluorescent label: GFP. The essentials:
(§1)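 Pre-induced S. aureus MW2 mecA+ (DsRed) and ΔmecA (GFP) cells were mixed 1:1 in LB with a daily-set subinhibitory cefoxitin dose. They were dispensed at 5 µL/well onto 150 μM compound (1.5% DMSO) in 1536-well plates, single replicate. Growth was 20 h at 37 °C, 90% humidity, unshaken, and DsRed (540/590) and GFP (485/520) were then read. Each channel was scaled per plate between the medians of the single-strain controls. Plates with high No Treatment ratios and rows with DsRed/GFP >10 were excluded.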

In test [2] the test system is Staphylococcus aureus MW2 (mecA+). The test is described as follows: normalized DsRed fluorescence (growth of mecA+ strain) (fraction of control range); higher = more growth of mecA+ strain. To be noted: compound concentration: 150 uM; cefoxitin: subinhibitory; fluorescent label: DsRed. The method, boiled down:
as §1

Turning to `O=C1C(CC[S+]([O-])c2ccccc2)C(=O)N(c2ccccc2)N1c1ccccc1` (configuration not stated), the “normalized GFP fluorescence” value in test [1] stood at 0.525. For the same compound, in test [2], the “normalized DsRed fluorescence” value stood at 0.445.

In the case of `N#Cc1ccc(C(c2ccc(C#N)cc2)n2cncn2)cc1`, the “normalized GFP fluorescence” value in test [1] amounted to 0.628. For the same compound, the “normalized DsRed fluorescence” value in test [2] came to 0.758.

Take `Cc1ccccc1C(=O)Nc1ccc(C(=O)N2CCCC(O)c3cc(Cl)ccc32)c(C)c1` (configuration not stated): the “normalized GFP fluorescence” value in test [1] is 0.188. Besides, the “normalized DsRed fluorescence” value in test [2] came to 0.541.

Regarding `CC(C)c1nc(CN(C)C(=O)N[C@H](C(=O)N[C@@H](Cc2ccccc2)C[C@H](O)[C@H](Cc2ccccc2)NC(=O)OCc2cncs2)C(C)C)cs1` [Ritonavir], the “normalized GFP fluorescence” value in test [1] was 0.0352. Also, in test [2], the “normalized DsRed fluorescence” value worked out at 1.01.

Consider `CC[C@H]1OC(=O)[C@H](C)[C@@H](O[C@H]2C[C@@](C)(OC)[C@@H](O)[C@H](C)O2)[C@H](C)[C@@H](O[C@@H]2O[C@H](C)C[C@H](N(C)C)[C@H]2O)[C@](C)(OC)C[C@@H](C)C(=O)[C@H](C)[C@@H](O)[C@]1(C)O` [Clarithromycin (Biaxin, Klacid)], for which, in test [1], the “normalized GFP fluorescence” value stood at 0.181. The “normalized DsRed fluorescence” value in test [2] came to 0.788.

As to `CN1CC2c3ccccc3Oc3ccc(Cl)cc3C2C1` (configuration not stated) [Asenapine], the “normalized GFP fluorescence” value in test [1] was 0.129. In addition, the “normalized DsRed fluorescence” value in test [2] stood at 1.64.

`C[N+]1(C)[C@@H]2CC[C@H]1C[C@@H](OC(=O)C(O)c1ccccc1)C2` (some centres not stated): in test [1], the “normalized GFP fluorescence” value came out at 0.29. Further, the “normalized DsRed fluorescence” value in test [2] is 0.71.

As to `Cc1nc(Nc2ncc(C(=O)Nc3c(C)cccc3Cl)s2)cc(N2CCN(CCO)CC2)n1`, the “normalized GFP fluorescence” value in test [1] was 0.0741. Also, the “normalized DsRed fluorescence” value in test [2] was 0.816.

With `Cc1cc(=O)[nH]c(=S)[nH]1`, in test [1], the “normalized GFP fluorescence” value was found to be 0.707. The “normalized DsRed fluorescence” value in test [2] came out at 0.716.

Turning to `CCOC(=O)C1=C[C@]2(CC)CCCN3CCc4c(n1c1ccccc41)[C@@H]32`, the “normalized GFP fluorescence” value in test [1] stood at 0.593. In addition, in test [2], the “normalized DsRed fluorescence” value was 0.554.

As to `NC[C@H]1O[C@H](O[C@H]2[C@H](O[C@@H]3O[C@H](CO)[C@@H](O)[C@H]3O)[C@@H](O)[C@H](N)C[C@@H]2N)[C@H](N)[C@@H](O)[C@@H]1O`, in test [1], the “normalized GFP fluorescence” value stood at 0.457. For the same compound, the “normalized DsRed fluorescence” value in test [2] amounted to 0.685.

With `COc1cc(C2Oc3ccc(C4Oc5cc(O)cc(O)c5C(=O)C4O)cc3OC2CO)ccc1O` (configuration not stated) [Silymarin (Silybin B)], the “normalized GFP fluorescence” value in test [1] was 0.34. Moreover, the “normalized DsRed fluorescence” value in test [2] turned out to be 0.987.

Consider `CC(=O)Nc1cccc(-n2c(=O)n(C3CC3)c(=O)c3c(Nc4ccc(I)cc4F)n(C)c(=O)c(C)c32)c1`, for which the “normalized GFP fluorescence” value in test [1] was found to be 0.179. The “normalized DsRed fluorescence” value in test [2] turned out to be 1.12.

In the case of `Cn1c(=O)c2c(ncn2CC2OCCO2)n(C)c1=O`, the “normalized GFP fluorescence” value in test [1] amounted to 0.29. Besides, the “normalized DsRed fluorescence” value in test [2] is 1.05.

`CN1CCN(c2c(F)cc3c(=O)c(C(=O)O)cn(CCF)c3c2F)CC1` [Fleroxacin (Quinodis)]: the “normalized GFP fluorescence” value in test [1] worked out at 0.0169. The “normalized DsRed fluorescence” value in test [2] was found to be 0.075.

For the compound `O=C(NCCN1CCOCC1)c1ccc(Cl)cc1` [Moclobemide], in test [1], the “normalized GFP fluorescence” value was 0.558. The “normalized DsRed fluorescence” value in test [2] worked out at 0.739.

As for `CN1C2CCCC1CC(NC(=O)c1nn(C)c3ccccc13)C2` (configuration not stated), in test [1], the “normalized GFP fluorescence” value worked out at 0.718. In addition, in test [2], the “normalized DsRed fluorescence” value came to 0.441.

`CN1CC(=O)N2[C@H](c3ccc4c(c3)OCO4)c3[nH]c4ccccc4c3C[C@@H]2C1=O`: the “normalized GFP fluorescence” value in test [1] is 0.112. In test [2], the “normalized DsRed fluorescence” value worked out at 0.636.

For the compound `Nc1nc(=O)c2nc(CNc3ccc(C(=O)N[C@@H](CCC(=O)O)C(=O)O)cc3)cnc2[nH]1`, in test [1], the “normalized GFP fluorescence” value was 0.21. Besides, the “normalized DsRed fluorescence” value in test [2] was 0.831.

For the compound `CCCCC(=O)N(Cc1ccc(-c2ccccc2-c2nnn[nH]2)cc1)[C@H](C(=O)O)C(C)C`, the “normalized GFP fluorescence” value in test [1] came out at 0.105. Further, the “normalized DsRed fluorescence” value in test [2] came to 0.898.

For the compound `CC(C)OC(=O)OCOP(=O)(CO[C@H](C)Cn1cnc2c(N)ncnc21)OCOC(=O)OC(C)C` [Tenofovir Disoproxil Fumarate], in test [1], the “normalized GFP fluorescence” value is 0.238. The “normalized DsRed fluorescence” value in test [2] is 0.514.

Regarding `CN(C)C(=O)COC(=O)Cc1ccc(OC(=O)c2ccc(NC(=N)N)cc2)cc1` [Camostat Mesilate (FOY-305)], the “normalized GFP fluorescence” value in test [1] was found to be 0.0607. In addition, the “normalized DsRed fluorescence” value in test [2] came to 0.818.

Take `CO[C@H]1C[C@@H]2CC[C@@H](C)[C@@](O)(O2)C(=O)C(=O)N2CCCC[C@H]2C(=O)O[C@H]([C@H](C)C[C@@H]2CC[C@@H](OC(=O)C(C)(CO)CO)[C@H](OC)C2)CC(=O)[C@H](C)/C=C(\C)[C@@H](O)[C@@H](OC)C(=O)[C@H](C)C[C@H](C)/C=C/C=C/C=C/1C` [Temsirolimus (Torisel)]: the “normalized GFP fluorescence” value in test [1] is -0.00155. Further, the “normalized DsRed fluorescence” value in test [2] came out at 1.96.

As to `CC(C)/N=c1\cc2n(-c3ccc(Cl)cc3)c3ccccc3nc-2cc1Nc1ccc(Cl)cc1`, the “normalized GFP fluorescence” value in test [1] is 0.344. In test [2], the “normalized DsRed fluorescence” value stood at 1.15.

For the compound `Cc1ccccc1N1C(=O)c2cc(S(N)(=O)=O)c(Cl)cc2NC1C` (configuration not stated), in test [1], the “normalized GFP fluorescence” value turned out to be 0.113. In addition, the “normalized DsRed fluorescence” value in test [2] turned out to be 1.33.

For `CCN(Cc1ccncc1)C(=O)C(CO)c1ccccc1` (configuration not stated), in test [1], the “normalized GFP fluorescence” value was 0.402. The “normalized DsRed fluorescence” value in test [2] worked out at 0.607.

For the compound `CCc1ccc(CCOc2ccc(CC3SC(=O)NC3=O)cc2)nc1` (configuration not stated), the “normalized GFP fluorescence” value in test [1] turned out to be 0.499. Also, the “normalized DsRed fluorescence” value in test [2] amounted to 0.952.

As to `O=C1CN(/N=C/c2ccc(-c3ccc([N+](=O)[O-])cc3)o2)C(=O)N1`, the “normalized GFP fluorescence” value in test [1] stood at 0.519. Also, the “normalized DsRed fluorescence” value in test [2] was 0.706.

Turning to `CCCC(=O)Nc1ccc(OCC(O)CNC(C)C)c(C(C)=O)c1` (configuration not stated), in test [1], the “normalized GFP fluorescence” value worked out at 0.332. The “normalized DsRed fluorescence” value in test [2] was 0.62.

Take `CC[C@H](C)C(=O)O[C@H]1C[C@@H](C)C=C2C=C[C@H](C)[C@H](CC[C@@H]3C[C@@H](O)CC(=O)O3)[C@H]21`: in test [1], the “normalized GFP fluorescence” value is 0.345. In test [2], the “normalized DsRed fluorescence” value turned out to be 0.697.

With `COCCCOc1cc(C[C@@H](C[C@H](N)[C@@H](O)C[C@H](C(=O)NCC(C)(C)C(N)=O)C(C)C)C(C)C)ccc1OC`, the “normalized GFP fluorescence” value in test [1] is 0.131. The “normalized DsRed fluorescence” value in test [2] was determined as 0.717.

With `CCc1nn(CCCN2CCN(c3cccc(Cl)c3)CC2)c(=O)n1CCOc1ccccc1`, the “normalized GFP fluorescence” value in test [1] was 0.108. Further, the “normalized DsRed fluorescence” value in test [2] was determined as 0.736.

For the compound `S=P(N1CC1)(N1CC1)N1CC1`, the “normalized GFP fluorescence” value in test [1] was 0.213. Moreover, the “normalized DsRed fluorescence” value in test [2] worked out at 0.86.

Consider `C[C@H](Cc1cc2c(c(C(N)=O)c1)N(CCCO)CC2)NCCOc1ccccc1OCC(F)(F)F` [Silodosin (Rapaflo)], for which the “normalized GFP fluorescence” value in test [1] came out at 0.269. Besides, the “normalized DsRed fluorescence” value in test [2] was 1.1.

With `Clc1ccc(COC(Cn2ccnc2)c2ccc(Cl)cc2Cl)cc1` (configuration not stated) [Econazole nitrate (Spectazole)], the “normalized GFP fluorescence” value in test [1] was -0.00195. Also, the “normalized DsRed fluorescence” value in test [2] is 0.01.

In the case of `CC(C)NCC(O)COc1ccc(CCOCC2CC2)cc1` (configuration not stated) [Betaxolol hydrochloride (Betoptic)], the “normalized GFP fluorescence” value in test [1] turned out to be 0.372. In test [2], the “normalized DsRed fluorescence” value was 0.674.

Consider `COc1cc(Nc2ncc(F)c(Nc3ccc4c(n3)N(COP(=O)(O)O)C(=O)C(C)(C)O4)n2)cc(OC)c1OC` [R788 (Fostamatinib)], for which the “normalized GFP fluorescence” value in test [1] stood at 0.503. In test [2], the “normalized DsRed fluorescence” value was determined as 0.475.

For `CC1=C(CC(=O)O)c2cc(F)ccc2/C1=C\c1ccc([S+](C)[O-])cc1` (configuration not stated), the “normalized GFP fluorescence” value in test [1] turned out to be 0.33. The “normalized DsRed fluorescence” value in test [2] amounted to 0.476.

On to `O=C1CN(/N=C/c2ccc([N+](=O)[O-])o2)C(=O)N1`, for which the “normalized GFP fluorescence” value in test [1] stood at 0.0054. Moreover, the “normalized DsRed fluorescence” value in test [2] was found to be 0.0533.

Take `CCOC(=O)[C@H](CCc1ccccc1)N[C@H]1CCc2ccccc2N(CC(=O)O)C1=O`: the “normalized GFP fluorescence” value in test [1] is -0.00401. The “normalized DsRed fluorescence” value in test [2] worked out at 1.44.

`NS(=O)(=O)c1cc2c(cc1Cl)N=CNS2(=O)=O`: the “normalized GFP fluorescence” value in test [1] was 0.373. In test [2], the “normalized DsRed fluorescence” value came out at 0.683.

Turning to `CC(=O)Nc1c(I)c(NC(C)=O)c(I)c(C(=O)O)c1I`, the “normalized GFP fluorescence” value in test [1] came out at 0.477. In test [2], the “normalized DsRed fluorescence” value is 1.13.

For the compound `O=C(O)CCNC(=O)c1ccc(/N=N/c2ccc(O)c(C(=O)O)c2)cc1`, the “normalized GFP fluorescence” value in test [1] was 0.565. Moreover, the “normalized DsRed fluorescence” value in test [2] stood at 0.891.

With `c1ccc2c(CC3=NCCN3)cccc2c1`, the “normalized GFP fluorescence” value in test [1] stood at 0.526. Also, the “normalized DsRed fluorescence” value in test [2] came to 0.668.

As to `CC(=O)N[C@H]1[C@H]([C@H](O)[C@H](O)CO)OC(C(=O)O)=C[C@@H]1NC(=N)N` [Zanamivir (Relenza)], the “normalized GFP fluorescence” value in test [1] came to 0.233. The “normalized DsRed fluorescence” value in test [2] is 0.719.

`Cc1cnc(NC(=O)C2=C(O)c3ccccc3S(=O)(=O)N2C)s1`: the “normalized GFP fluorescence” value in test [1] was determined as 0.204. Further, in test [2], the “normalized DsRed fluorescence” value is 0.469.
